# Results: paper PMC11062922 (Nature Chemical Biology, 2023)
# Where two headings read alike, the source gives them in different places.
# Columns and labels:
# Set-up in all cases: species or system human, MV4-11 + K-562 + COLO205 + SK-N-BE2 + OVCAR-8
# CDK7 = conditions: read-out: apparent Kd, n = 1
# EPHA4 = conditions: read-out: apparent Kd, n = 1
# EPHB4 = conditions: read-out: apparent Kd, n = 1
# PKN3 = conditions: read-out: apparent Kd, n = 1
# AURKA = conditions: read-out: apparent Kd, n = 1
# LIMK1 = conditions: read-out: apparent Kd, n = 1
# MAPK10 = conditions: read-out: apparent Kd, n = 1
# MAPK11 = conditions: read-out: apparent Kd; compound concentrations: 100 nM and 1000 nM (sheet 'Samples'), CATDS: 2.56124612703456E-2; n = 1
# PIK3CG = conditions: read-out: apparent Kd; compound concentrations: 100 nM and 1000 nM (sheet 'Samples'), CATDS: 3.2678630734210498E-2; n = 1
# PRKAG1 = conditions: read-out: apparent Kd, n = 1
# SYK = conditions: read-out: apparent Kd, n = 1
# CDK4 = conditions: read-out: apparent Kd, compound concentrations: 100 nM and 1000 nM (sheet 'Samples'), n = 1
# NUAK1 = conditions: read-out: apparent Kd; compound concentrations:100 nM and 1000 nM (sheet 'Samples'); n = 1
# STK10 = conditions: read-out: apparent Kd; compound concentrations:100 nM and 1000 nM (sheet 'Samples'); n = 1
# PIM2 = conditions: read-out: apparent Kd, n = 1
# [1] = compound concentrations:100 nM and 1000 nM (sheet 'Samples')
compound,measurement,setting,value
CN(C)Cc1ccc(-c2ccc3c(Nc4ccc(Oc5ccccn5)cc4)ccnc3c2)o1 [GW567148X],potency estimated from few doses,"CDK7; compound concentrations: 100 nM and 1000 nM (sheet 'Samples'), CATDS: 2.45792325734666E-2",573 nM
same,potency estimated from few doses,"EPHA4; compound concentrations: 100 nM and 1000 nM (sheet 'Samples'), CATDS: 2.1324962018011699E-2",824 nM
same,potency estimated from few doses,"EPHB4; compound concentrations: 100 nM and 1000 nM (sheet 'Samples'), CATDS: 2.5851405238779799E-2",509 nM
same,potency estimated from few doses,"PKN3; compound concentrations: 100 nM and 1000 nM (sheet 'Samples'), CATDS: 1.7061922393971401E-2",1730 nM
O=S(=O)(CCOCc1ccc(-c2ccc3ncnc(Nc4ccc(OCc5cccc(F)c5)c(Cl)c4)c3c2)o1)c1ccccc1 [GW615311X],potency estimated from few doses,"AURKA; compound concentrations: 100 nM and 1000 nM (sheet 'Samples'), CATDS: 3.2222679542607199E-2",1020 nM
same,potency estimated from few doses,"LIMK1; compound concentrations: 100 nM and 1000 nM (sheet 'Samples'), CATDS: 2.6639361665983699E-2",1500 nM
same,potency estimated from few doses,"MAPK10; compound concentrations: 100 nM and 1000 nM (sheet 'Samples'), CATDS: 3.14341615066977E-2",1070 nM
same,potency estimated from few doses,MAPK11,1650 nM
same,potency estimated from few doses,PIK3CG,992 nM
same,potency estimated from few doses,"PKN3; compound concentrations: 100 nM and 1000 nM (sheet 'Samples'), CATDS: 2.28065209428794E-2",2200 nM
same,potency estimated from few doses,"PRKAG1; compound concentrations: 100 nM and 1000 nM (sheet 'Samples'), CATDS: 2.7047929037046701E-2",1450 nM
same,potency estimated from few doses,"SYK; compound concentrations: 100 nM and 1000 nM (sheet 'Samples'), CATDS: 2.2434221169995199E-2",2300 nM
CC(=O)N1CCN(c2ccc(Nc3nccc(-c4sc(C(C)C)nc4-c4cccc(NS(=O)(=O)c5ccccc5)c4)n3)cn2)CC1 [GSK1645872A],potency estimated from few doses,CDK4; CATDS: 2.3530905499939799E-2,1530 nM
same,potency estimated from few doses,"LIMK1; compound concentrations: 100 nM and 1000 nM (sheet 'Samples'), CATDS: 9.09760903229518E-2",111 nM
COc1cc2ncn(-c3cc(OCCCc4ccccc4)c(C(N)=O)s3)c2cc1OC [GSK205189A],potency estimated from few doses,CDK7; [1],79.1 nM
same,potency estimated from few doses,EPHA4; [1],1250 nM
same,potency estimated from few doses,EPHB4; [1],636 nM
same,potency estimated from few doses,NUAK1,1770 nM
same,potency estimated from few doses,PRKAG1; [1],1310 nM
CC(=O)N1CCN(c2ccc(Nc3nccc(-c4sc(C(C)C)nc4-c4cccc(NS(=O)(=O)c5cccc(Cl)c5)c4)n3)cn2)CC1 [GSK1660437A],potency estimated from few doses,"LIMK1; compound concentrations: 100 nM and 1000 nM (sheet 'Samples'), CATDS: 8.9017548853229503E-2",288 nM
CC(C)c1nc(-c2cccc(NS(=O)(=O)c3c(F)cccc3F)c2F)c(-c2ccnc(Nc3ccc(N4CCOCC4)nc3)n2)s1 [GSK2008607A],potency estimated from few doses,"LIMK1; compound concentrations: 100 nM and 1000 nM (sheet 'Samples'), CATDS: 3.4604855317968697E-2",358 nM
COc1cc2ncn(-c3cc(OCc4ccncc4)c(C(N)=O)s3)c2cc1OC [GSK336313A],potency estimated from few doses,STK10,1930 nM
CC(C)c1nc(-c2cccc(NS(=O)(=O)c3c(F)cccc3F)c2)c(-c2ccnc(Nc3ccc(N4CCOCC4)nc3)n2)s1.Cl [GSK1723980B],potency estimated from few doses,CDK4; CATDS: 1.44710084593789E-2,1810 nM
same,potency estimated from few doses,"LIMK1; compound concentrations: 100 nM and 1000 nM (sheet 'Samples'), CATDS: 8.5923205073472897E-2",36.9 nM
Cl.Cn1c(=O)c(Cc2ccc(F)cc2F)cc2cnc(NC3CCOCC3)nc21 [RO3308757-001],potency estimated from few doses,CDK7; [1],331 nM
same,potency estimated from few doses,EPHA4; [1],743 nM
same,potency estimated from few doses,EPHB4; [1],268 nM
same,potency estimated from few doses,MAPK10; [1],886 nM
Fc1ccc(-c2c(-c3ccncc3)[nH]c3nccnc23)cc1 [RO1155697-000],potency estimated from few doses,MAPK10; [1],869 nM
same,potency estimated from few doses,PIM2; [1],1070 nM
same,potency estimated from few doses,PKN3; [1],31.1 nM
COc1ccc(-c2nc3n(c2-c2ccncc2)CCC3)cc1.COc1ccc(-c2nc3n(c2-c2ccncc2)CCC3)cc1.O=S(=O)(O)O.O=S(=O)(O)O [SKF-104493-B2],potency estimated from few doses,"PIM2; compound concentrations: 100 nM and 1000 nM (sheet 'Samples'), CATDS: 0.11675722362862",1570 nM
same,potency estimated from few doses,"PKN3; compound concentrations: 100 nM and 1000 nM (sheet 'Samples'), CATDS: 0.15312963325727599",911 nM
CC(C)c1nc(-c2ccc(F)c(NS(=O)(=O)c3c(F)cccc3F)c2)c(-c2ccnc(Nc3ccc(N4CCOCC4)nc3)n2)s1 [GSK1804250A],potency estimated from few doses,LIMK1; [1],125 nM
COc1cc2ncn(-c3cc(OCc4cccs4)c(C(N)=O)s3)c2cc1OC [GSK312948A],potency estimated from few doses,STK10,109 nM
Nc1nc(N)c2nc(-c3ccccc3)[nH]c2n1 [SKF-12778],potency estimated from few doses,AURKA; [1],1110 nM
same,potency estimated from few doses,MAPK10; [1],925 nM
same,potency estimated from few doses,SYK; [1],1850 nM
